Here are results for six substances from ChEMBL document CHEMBL1201862, “PubChem BioAssay data set” (2004).

In all, about 28,000 sequences went through this assay and about 1,300 (4.6%) were called active. Rule as the data show it: active = GI50 up to about 1.1 µM and inactive = higher. The entries come from a sample that favours actives as a whole. Measured potencies and affinities stand elsewhere.

Broadly, the GI50 is the concentration giving 50% growth inhibition.

This assay relates to MDA-N.
The substance “[Bis(aminomethyl)pentamethylenesilane]dichloropaltinum(II), CHEMBL2146202” displayed a GI50 of 2.42 µM.
Regarding “[Bis(aminomethyl)pentamethylenesilane]tetrachloropaltinum(IV), CHEMBL2146204”, halving of growth (GI50) required 0.935 µM.
The result for “[Bis(aminomethyl)dimethylsilane]tetrachloroplatinum(IV), CHEMBL2146190” reads 15.9 µM; that for “[Bis(aminomethyl)tetramethylenesilane]tetrachloropaltinum(IV), CHEMBL2146189”, 2.72 µM; that for CISPLATIN, CHEMBL11359, 6.18 µM.
As to “[Bis(aminomethyl)tetramethylenesilane]dichloropaltinum(II), CHEMBL2146205”, the GI50 came out at 6.89 µM.
